# Where a name gives a salt, the structure may show the parent alone. A number with no mark means an inactive call.
# Tested on: Vero E6 infected with SARS-CoV-2
# Experiment: inhibition of SARS-CoV-2 cytopathic effect; higher = more antiviral protection, active = above 15
# Conditions: 8.33 nM; 48 h
row,Compound,inhibition of SARS-CoV-2 cytopathic effect
1,N[C@@H]1CCN(c2cccnc2)C1,0.19%
2,O=C1c2ccccc2-c2n[nH]c3cccc1c23 [pyrazolanthrone],0.82%
3,CCC(=O)O[C@H]1CC[C@H]2[C@@H]3CCC4=CC(=O)CC[C@]4(C)[C@H]3CC[C@]12C,-10.2%
4,N[C@@H](CSCCCO)C(=O)O [fudosteine],1.3%
5,CC(C)(Cc1c[nH]c2ccc(Cl)cc12)NCCOc1ccccc1OCC1CC1,-0.91%
6,Cc1cccc(C)c1NC(=O)c1ccccc1C(=O)O [ftaxilide],0.92%
7,CO[C@H]1/C=C/O[C@@]2(C)Oc3c(C)c(O)c4c(O)c(c(/C=N/N5CCN(C)CC5)c(O)c4c3C2=O)NC(=O)/C(C)=C\C=C\[C@H](C)[C@H](O)[C@@H](C)[C@@H](O)[C@@H](C)[C@H](OC(C)=O)[C@@H]1C [rifampin],-3.69%
8,CCN(CC)Cc1ccc(C(=O)N(CCc2ccccc2OC)[C@@H]2CCNC2)cc1,-4.2%
9,CCc1cc(Cl)c(OC)c(C(=O)NC[C@@H]2CCCN2CC)c1O [eticlopride],-0.67%
10,C=C(C)[C@@H]1CC[C@]2(C(=O)O)CC[C@]3(C)[C@H](CC[C@@H]4[C@@]5(C)CC[C@H](O)C(C)(C)[C@@H]5CC[C@]43C)[C@@H]12 [betulinic-acid],-3.53%
11,CC/C(=C(\c1ccc(O)cc1)c1ccc(OCCNC)cc1)c1ccccc1 [Endoxifen HCl],7.36%
12,O=P1(N(CCCl)CCCl)NCCCO1 (stereo not given) [cyclophosphamide],0.27%
13,NCCc1c[nH]c2ccc(O)cc12 [serotonin],-0.57%
14,C[C@H]1c2cccc(O)c2C(=O)C2=C(O)[C@]3(O)C(=O)C(C(N)=O)=C(O)[C@@H](N(C)C)[C@@H]3[C@@H](O)[C@@H]21 [doxycycline],-0.605%
15,N=C(NCc1ccc(Cl)cc1)SCCCc1c[nH]cn1 [clobenpropit],1.91%
16,CCn1nc(C)c2c1C(c1ccccc1)=NCC(=O)N2 [ripazepam],0.91%
17,COc1cc(CCc2cc(NC(=O)c3ccc(N4CC(C)NC(C)C4)cc3)n[nH]2)cc(OC)c1 (stereo not given),1.81%
18,CCOC(=O)CCC(=O)O[C@H]1[C@H](O[C@@H]2[C@@H](C)[C@H](O[C@H]3C[C@@](C)(OC)[C@@H](O)[C@H](C)O3)[C@@H](C)C(=O)O[C@H](CC)[C@@](C)(O)[C@H](O)[C@@H](C)C(=O)[C@H](C)C[C@@]2(C)O)O[C@H](C)C[C@@H]1N(C)C [erythromycin-ethylsuccinate],0.11%
19,COc1ccc(-c2ccc3cc(C(=O)O)ccc3c2)cc1C12CC3CC(CC(C3)C1)C2 [adapalene],-0.29%
20,C=C1C[C@@]2(O)O[C@@]3(C[C@H]2C(C)C)[C@@H](C)CC[C@@H]13 [curcumol],-1.48%

row,Compound,inhibition of SARS-CoV-2 cytopathic effect
1,O=C(O)CN1C(=O)c2cccc3cccc(c23)C1=O [alrestatin],3.1%
2,CCCCOc1ccc(-c2cncc(C(=O)NCc3cccnc3N3CCOCC3)c2)cc1Cl,-2.48%
3,O=C(c1cccc(Br)c1)N1CCC(N2CCCC2)CC1,1.79%
4,CC[C@H]1[C@@H](O)[C@@H]2[C@H](CC[C@]3(C)[C@@H]([C@H](C)CCC(=O)O)CC[C@@H]23)[C@@]2(C)CC[C@@H](O)C[C@@H]12 [obeticholic-acid],1.41%
5,CC(C)(C#N)c1ccc(N2C(=O)OCc3cnc4ccc(-c5cnc6ccccc6c5)cc4c32)cc1,2.48%
6,c1cc(-c2cnn3cc(-c4ccc(N5CCNCC5)cc4)cnc23)c2cccnc2c1,-1.57%
7,c1ccc(N2CCN(CCCOc3ccc4c(c3)OCO4)CC2)cc1,-2.11%
8,CC(C)(C)NCC(O)c1cc(Br)no1 (stereo not given) [broxaterol],-0.09%
9,Nc1nc(=O)n([C@H]2C[C@H](O)[C@@H](CO)O2)cc1Cl [cytochlor],0.46%
10,COc1cc(OC)c(C(=O)CCCN2CCCC2)c(OC)c1 [buflomedil],0.64%
11,CCCCCCCCC(=O)N[C@H](CN1CCCC1)[C@H](O)c1ccc2c(c1)OCCO2,0.25%
12,O=C(O)C(F)(F)C(F)(F)C(F)(F)C(F)(F)C(F)(F)C(F)(F)C(F)(F)F [ammonium-perfluorocaprylate],-0.68%
13,Fc1ccc2c(CCNCc3cccc(OCC(F)(F)C(F)F)c3)c[nH]c2c1 [idalopirdine],0.96%
14,C=CC[C@]1(O)CC[C@H]2[C@@H]3CCC4=CCCC[C@@H]4[C@H]3CC[C@@]21C [allylestrenol],-2.16%
15,CSc1ccc(OCc2ncc([N+](=O)[O-])n2C)cc1 [fexinidazole],-1.7%
16,c1cc(OCCN2CCCCC2)cc(-c2n[nH]c3ccc(-c4nnc[nH]4)cc23)c1,-0.97%
17,CCCC(=O)C1(c2ccccc2)CCN(C(=O)[C@@H](Cc2ccc(OC)cc2)NC(=O)[C@@H](N)Cc2cncn2C)CC1,-1.21%
18,COc1ccc2c(c1)c(CC(=O)N1CCOCC1)c(C)n2C(=O)c1ccc(Cl)cc1,-0.48%
19,N#CC(Cc1ccc(O)cc1)c1ccc(O)cc1 (stereo not given) [diarylpropionitrile],1.57%
20,OC[C@H]1O[C@H](O[C@H]2O[C@H](CO)[C@@H](O)[C@H](O)[C@H]2O)[C@H](O)[C@@H](O)[C@@H]1O [cabaletta],3.4%

# Reference: the supplement of paper PMC13380429
